Among the data in PubChem BioAssay (EPA / NIEHS) are outcome and AC50 values, retold here.

Some structures have more than one record in an assay (separate samples or runs), and their calls can disagree. Calls of active or inactive are those of the source. The calls were made as follows: active = hit-call score of the fitted dose curve at least 0.9, where 1 is the maximum; inactive = score below 0.9.

Assay [1] is described as follows: ATG_GLI_CIS: Attagene CIS-FACTORIAL HepG2 Assay for human Zinc Finger Protein GLI1 (AID 2282945). To be noted: HepG2, Attagene cis-factorial reporter mRNA, GLI element; actives raise or lower the signal. The procedure, abridged:
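HepG2 cells transiently transfected with cis-promoter multiplexed reporter units report endogenous transcription factor activity. After 24 h chemical exposure, reporter mRNA was quantified by RT-PCR, 6-FAM labelling, HpaI digestion and capillary electrophoresis, with bidirectional fitting against DMSO.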

A short description of assay [2]: ATG_GRE_CIS: Attagene CIS-FACTORIAL HepG2 Assay for human Glucocorticoid Response Elements (GRE) (AID 2282947). The following applies: HepG2 GRE cis-reporter, Attagene multiplex mRNA; actives raise or lower the signal. The procedure, abridged:
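HepG2 cells transiently transfected with multiple cis-promoter reporter units measure endogenous TF activity; 24 h compound exposure. Reporter mRNA quantified by RT-PCR, FAM labelling, HpaI digestion and capillary electrophoresis; bidirectional fit vs DMSO baseline.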

A short description of assay [3]: ATG_ISRE_CIS: Attagene CIS-FACTORIAL HepG2 Assay for human Interferon Regulatory Factor 1 (IRF1) binding to an Interferon-Stimulated Response Element (ISRE) (AID 2282948). To be noted: HepG2 ISRE cis-reporter (Attagene), mRNA transcription readout; actives raise or lower the signal. The procedure, abridged: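 Transiently transfected HepG2 cells carrying cis-element reporter units, dosed 24 hours. Reporter mRNA quantified by RT-PCR, fluorescent primer extension, HpaI digestion and capillary electrophoresis. Bidirectional fitting relative to DMSO.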

Assay [4] in a line: ATG_M_32_CIS: Attagene CIS-FACTORIAL HepG2 Assay for M32 Transcription Factor (Internal Marker) (AID 2282949).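 Also: background control marker of the multiplexed CIS panel rather than a real target.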 To be noted: HepG2 Attagene cis-factorial M32 reporter, mRNA; actives raise or lower the signal. The procedure, abridged:
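Following 24 h chemical exposure of HepG2 cells transiently expressing cis-promoter reporter constructs, reporter transcript levels were determined by RT-PCR with fluorescent labelling and capillary electrophoresis, then fitted bidirectionally against DMSO.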

The nature of assay [5]: ATG_M_06_CIS: Attagene CIS-FACTORIAL HepG2 Assay for M06 Transcription Factor (Internal Marker) (AID 2282950). The following applies: HepG2 Attagene CIS-FACTORIAL M06 internal marker reporter; actives raise or lower the signal. The procedure, abridged: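 Terse: HepG2, transient MRTU transfection (FuGene 6), 24 h dosing; total RNA, oligo(dT) RT, PCR, FAM label, HpaI cut, capillary electrophoresis; bidirectional fit vs DMSO baseline; background-control endpoint.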

Assay [6] concerns the target Hypoxia-inducible factor 1-alpha (Homo sapiens) (UniProt Q16665). As to the kind of experiment: ATG_HIF1a_CIS: Attagene CIS-FACTORIAL HepG2 Assay for human Hypoxia Inducible Factor 1 (HIF1A) (AID 2282951). The following applies: HepG2 Attagene cis-factorial HIF1a reporter transcription; actives raise or lower the signal. The procedure, abridged:
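HepG2 cells transiently transfected with multiplexed cis-promoter reporter units; reporter mRNA read 24 h after dosing by RT-PCR, 6-FAM primer-extension labelling, HpaI digestion and capillary electrophoresis. Bidirectional fit versus DMSO baseline.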

In assay [7] the target is Hepatocyte nuclear factor 6 (Homo sapiens) (UniProt Q9UBC0). The assay can be described thus: ATG_HNF6_CIS: Attagene CIS-FACTORIAL HepG2 Assay for human Hepatocyte Nuclear Factor 6 (HNF6) (AID 2282952). The following applies: HepG2 Attagene cis-factorial HNF6 reporter transcription; actives raise or lower the signal. The procedure, abridged:
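Reporter mRNA induction or loss in HepG2 after 24 h exposure; transient cis-MRTU transfection; fragments quantified by capillary electrophoresis; bidirectional analysis, DMSO as negative control.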

Assay [8] in a line: ATG_MRE_CIS: Attagene CIS-FACTORIAL HepG2 Assay for human Metal Responsive Element (MRE) (AID 2282954). To be noted: HepG2 MRE cis-reporter transcription, Attagene multiplex; actives raise or lower the signal. The procedure, abridged: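 HepG2 cells transiently transfected with multiple cis-element reporter units measure endogenous MTF1-driven transcription. After 24 h compound exposure, reporter mRNA is quantified by RT-PCR with 6-FAM labelling, HpaI digestion and capillary electrophoresis; bidirectional fits versus DMSO.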

In assay [9] the target is Paired box protein Pax-6 (Homo sapiens) (UniProt P26367). The assay can be described thus: ATG_Pax6_CIS: Attagene CIS-FACTORIAL HepG2 Assay for human Paired Box 6 (PAX6) (AID 2282956). To be noted: HepG2 CIS-FACTORIAL PAX6 reporter transcription, RNA readout; actives raise or lower the signal. The procedure, abridged: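 HepG2 cells transiently transfected with cis-promoter-driven multiplexed reporter units sensing endogenous transcription factor activity; 24 h chemical exposure. Reporter mRNA quantified by RT-PCR, 6-FAM labelling, HpaI digestion and capillary electrophoresis; bidirectional fit versus DMSO baseline.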

Assay [10] is described as follows: ATG_PXRE_CIS: Attagene CIS-FACTORIAL HepG2 Assay for human Pregnane X Receptor Element (PXRE) (AID 2282957). The following applies: HepG2 Attagene CIS-FACTORIAL PXRE reporter, mRNA; actives raise or lower the signal. The procedure, abridged: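 Transiently transfected HepG2 cells were dosed and incubated for 24 h. RNA was then isolated, DNase-treated, reverse-transcribed and reporter sequences amplified. Labeled, HpaI-digested fragments were quantified by capillary electrophoresis against DMSO.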

The nature of assay [11]: ATG_RORE_CIS: Attagene CIS-FACTORIAL HepG2 Assay for human RAR-related Orphan Receptor Element (RORE) (AID 2282959). The following applies: HepG2 Attagene cis-factorial RORE reporter, mRNA; actives raise or lower the signal. The procedure, abridged:
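HepG2 cells transiently transfected with multiple cis-element reporter transcription units, exposed to chemical for 24 h. Reporter mRNA quantified by RT-PCR, 6-FAM primer-extension labeling, HpaI digestion and capillary electrophoresis; bidirectional fit versus DMSO baseline.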

Assay [12] is described as follows: ATG_Sox_CIS: Attagene CIS-FACTORIAL HepG2 Assay for human SRY-box transcription factor (SOX) (AID 2282960). The following applies: HepG2 Attagene cis-factorial SOX reporter, mRNA; actives raise or lower the signal. The procedure, abridged: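 HepG2 cells transiently transfected with cis-element-driven multiple reporter transcription units, dosed 24 h; reporter mRNA measured by RT-PCR, FAM labelling, HpaI digestion and capillary electrophoresis. Bidirectional fit versus DMSO baseline.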

For assay [13], the target named is Transcription factor Sp1 (Homo sapiens) (UniProt P08047). As to the kind of experiment: ATG_Sp1_CIS: Attagene CIS-FACTORIAL HepG2 Assay for human Specificity Protein 1 (Sp1) (AID 2282961). The following applies: HepG2 Sp1 cis-reporter transcription, actives raise or lower the signal. The procedure, abridged: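 HepG2 cells transiently transfected with multiple reporter transcription units driven by cis-regulatory elements; Sp1-responsive reporter mRNA measured 24 h after dosing by RT-PCR and capillary electrophoresis fluorescence, fitted bidirectionally against DMSO baseline.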

A short description of assay [14]: ATG_SREBP_CIS: Attagene CIS-FACTORIAL HepG2 Assay for human Sterol Regulatory Element Binding (SREBP) (AID 2282962). The following applies: HepG2 Attagene cis-factorial SREBP reporter, mRNA; actives raise or lower the signal. The procedure, abridged:
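HepG2 cells transiently transfected with multiplexed cis-promoter reporter units sensing endogenous transcription factors; reporter mRNA measured 24 h after dosing by RT-PCR, 6-FAM labeling, HpaI digestion and capillary electrophoresis. Bidirectional fit versus DMSO.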

Assay [15] has as its target Signal transducer and activator of transcription 3 (Homo sapiens) (UniProt P40763). As to the kind of experiment: ATG_STAT3_CIS: Attagene CIS-FACTORIAL HepG2 Assay for human Signal Transducer and Activator of Transcription 3 (STAT3) (AID 2282963). To be noted: HepG2, Attagene cis-factorial STAT3 reporter transcription; actives raise or lower the signal. The procedure, abridged:
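HepG2 cells transiently transfected with cis-element-driven multiple reporter transcription units; after 24 h chemical exposure, reporter mRNA measured by RT-PCR, 6-FAM primer-extension labelling, HpaI digestion and capillary electrophoresis. Bidirectional fitting versus DMSO baseline.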

Assay [16] in a line: ATG_TA_CIS: Attagene CIS-FACTORIAL HepG2 Assay for human TA Basal Promoter (AID 2282964). To be noted: HepG2 Attagene CIS-factorial TA basal promoter reporter; actives raise or lower the signal. The procedure, abridged:
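Transfected HepG2, 24 h compound exposure; RNA → RT-PCR → FAM primer extension → HpaI cut → CE fluorescence. Gain/loss-of-signal fitted against DMSO negative control. Background-control readout.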

The target of assay [17] is Heat shock factor protein 1 (Homo sapiens) (UniProt Q00613). As to the kind of experiment: ATG_HSE_CIS: Attagene CIS-FACTORIAL HepG2 Assay for human Heat Shock Transcription Factor 1 (HSE) (AID 2282953). The following applies: HepG2 HSE cis-reporter, Attagene RNA transcription; actives raise or lower the signal. The procedure, abridged:
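Read-out: fluorescence of reporter-specific RT-PCR fragments separated by capillary electrophoresis. HepG2 carrying transfected cis-element reporter units; 24 h dosing; activity fitted in both directions relative to DMSO baseline.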

The nature of assay [18]: ATG_PBREM_CIS: Attagene CIS-FACTORIAL HepG2 Assay for human Phenobarbital-responsive Enhancer Module (PBREM) (AID 2282955). To be noted: HepG2 PBREM cis-reporter, Attagene multiplexed transcription; actives raise or lower the signal. The procedure, abridged: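 HepG2 cells transiently transfected with multiple cis-regulated reporter transcription units; endogenous factor activity at the PBREM element measured as reporter mRNA 24 h after dosing, via RT-PCR and capillary electrophoresis of fluorescent fragments; bidirectional fitting versus DMSO.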

A short description of assay [19]: ATG_PPRE_CIS: Attagene CIS-FACTORIAL HepG2 Assay for human Peroxisome Proliferator-activated Response Element (PPRE) (AID 2282958). To be noted: HepG2 PPRE cis-element reporter, Attagene transcription factor profiling; actives raise or lower the signal. The procedure, abridged: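 HepG2 cells transiently transfected with multiplexed cis-element reporter units measure endogenous transcription factor activity. After 24 h compound exposure, reporter mRNA is quantified by RT-PCR, 6-FAM labeling, HpaI digestion and capillary electrophoresis; bidirectional fits are made against DMSO baseline.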

As a reminder, the AC50 is the concentration giving half of the maximal activity seen.

Sequence of Paired box protein Pax-6 (Homo sapiens) (P26367 whole entry, looked up): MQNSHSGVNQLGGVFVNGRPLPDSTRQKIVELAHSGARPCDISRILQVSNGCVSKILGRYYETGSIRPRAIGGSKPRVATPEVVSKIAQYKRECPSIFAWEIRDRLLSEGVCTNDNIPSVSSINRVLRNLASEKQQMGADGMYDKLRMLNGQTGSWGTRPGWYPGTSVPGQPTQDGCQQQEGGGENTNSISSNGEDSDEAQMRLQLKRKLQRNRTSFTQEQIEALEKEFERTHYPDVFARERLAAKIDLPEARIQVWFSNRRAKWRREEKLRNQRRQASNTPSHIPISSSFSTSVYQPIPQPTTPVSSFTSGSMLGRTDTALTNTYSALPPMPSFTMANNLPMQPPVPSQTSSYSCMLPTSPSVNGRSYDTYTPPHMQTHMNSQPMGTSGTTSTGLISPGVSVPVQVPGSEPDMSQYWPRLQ
Sequence of Heat shock factor protein 1 (Homo sapiens) (Q00613 whole entry, looked up, the tested form may be a part): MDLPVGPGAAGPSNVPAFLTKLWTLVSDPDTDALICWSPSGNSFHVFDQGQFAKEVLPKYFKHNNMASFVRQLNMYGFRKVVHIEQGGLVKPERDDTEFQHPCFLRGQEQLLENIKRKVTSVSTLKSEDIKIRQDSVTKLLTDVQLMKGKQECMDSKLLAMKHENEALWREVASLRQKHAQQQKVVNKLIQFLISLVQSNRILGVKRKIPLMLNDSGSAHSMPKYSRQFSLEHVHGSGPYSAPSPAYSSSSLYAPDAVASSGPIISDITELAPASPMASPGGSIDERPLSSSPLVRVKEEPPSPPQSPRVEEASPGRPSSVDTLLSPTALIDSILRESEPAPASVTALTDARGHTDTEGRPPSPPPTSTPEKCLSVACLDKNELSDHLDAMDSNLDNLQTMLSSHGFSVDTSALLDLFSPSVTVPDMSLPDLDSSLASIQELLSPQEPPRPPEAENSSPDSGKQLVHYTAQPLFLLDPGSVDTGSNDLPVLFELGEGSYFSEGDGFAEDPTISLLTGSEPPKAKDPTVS
Sequence of Signal transducer and activator of transcription 3 (Homo sapiens) (P40763 whole entry, looked up): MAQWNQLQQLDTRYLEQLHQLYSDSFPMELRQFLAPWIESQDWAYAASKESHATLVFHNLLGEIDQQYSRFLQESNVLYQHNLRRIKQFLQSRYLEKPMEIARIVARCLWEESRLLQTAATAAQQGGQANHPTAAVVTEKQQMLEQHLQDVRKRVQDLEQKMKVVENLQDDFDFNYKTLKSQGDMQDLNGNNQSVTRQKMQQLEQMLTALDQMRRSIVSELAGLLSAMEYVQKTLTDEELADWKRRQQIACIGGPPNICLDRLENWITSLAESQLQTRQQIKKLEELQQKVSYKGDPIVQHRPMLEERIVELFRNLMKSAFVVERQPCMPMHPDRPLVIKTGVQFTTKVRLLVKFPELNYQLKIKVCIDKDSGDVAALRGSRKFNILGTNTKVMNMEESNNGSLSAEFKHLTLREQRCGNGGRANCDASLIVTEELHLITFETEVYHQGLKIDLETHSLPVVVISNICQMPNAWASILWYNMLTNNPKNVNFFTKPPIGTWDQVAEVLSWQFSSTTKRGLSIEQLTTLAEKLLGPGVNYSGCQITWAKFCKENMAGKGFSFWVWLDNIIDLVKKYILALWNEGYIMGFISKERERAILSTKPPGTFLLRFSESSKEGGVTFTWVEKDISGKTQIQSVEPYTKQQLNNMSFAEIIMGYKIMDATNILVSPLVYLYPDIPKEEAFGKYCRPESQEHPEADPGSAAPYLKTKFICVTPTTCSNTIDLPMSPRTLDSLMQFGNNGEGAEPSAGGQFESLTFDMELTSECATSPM
Sequence of Hepatocyte nuclear factor 6 (Homo sapiens) (Q9UBC0 whole entry, looked up, the tested form may be a part): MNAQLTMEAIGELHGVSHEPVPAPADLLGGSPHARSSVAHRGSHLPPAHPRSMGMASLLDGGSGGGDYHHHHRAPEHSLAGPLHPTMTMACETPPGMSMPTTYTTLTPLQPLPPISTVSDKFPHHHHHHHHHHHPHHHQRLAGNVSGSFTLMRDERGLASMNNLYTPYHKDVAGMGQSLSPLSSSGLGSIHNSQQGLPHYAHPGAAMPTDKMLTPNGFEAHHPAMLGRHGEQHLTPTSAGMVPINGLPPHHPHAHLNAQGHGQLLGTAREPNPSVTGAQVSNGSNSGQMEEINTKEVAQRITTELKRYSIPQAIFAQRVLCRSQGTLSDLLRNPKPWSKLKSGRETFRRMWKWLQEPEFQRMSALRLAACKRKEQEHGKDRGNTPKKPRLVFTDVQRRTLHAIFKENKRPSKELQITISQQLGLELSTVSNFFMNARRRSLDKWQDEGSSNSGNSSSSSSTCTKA
Sequence of Hypoxia-inducible factor 1-alpha (Homo sapiens) (Q16665 whole entry, looked up): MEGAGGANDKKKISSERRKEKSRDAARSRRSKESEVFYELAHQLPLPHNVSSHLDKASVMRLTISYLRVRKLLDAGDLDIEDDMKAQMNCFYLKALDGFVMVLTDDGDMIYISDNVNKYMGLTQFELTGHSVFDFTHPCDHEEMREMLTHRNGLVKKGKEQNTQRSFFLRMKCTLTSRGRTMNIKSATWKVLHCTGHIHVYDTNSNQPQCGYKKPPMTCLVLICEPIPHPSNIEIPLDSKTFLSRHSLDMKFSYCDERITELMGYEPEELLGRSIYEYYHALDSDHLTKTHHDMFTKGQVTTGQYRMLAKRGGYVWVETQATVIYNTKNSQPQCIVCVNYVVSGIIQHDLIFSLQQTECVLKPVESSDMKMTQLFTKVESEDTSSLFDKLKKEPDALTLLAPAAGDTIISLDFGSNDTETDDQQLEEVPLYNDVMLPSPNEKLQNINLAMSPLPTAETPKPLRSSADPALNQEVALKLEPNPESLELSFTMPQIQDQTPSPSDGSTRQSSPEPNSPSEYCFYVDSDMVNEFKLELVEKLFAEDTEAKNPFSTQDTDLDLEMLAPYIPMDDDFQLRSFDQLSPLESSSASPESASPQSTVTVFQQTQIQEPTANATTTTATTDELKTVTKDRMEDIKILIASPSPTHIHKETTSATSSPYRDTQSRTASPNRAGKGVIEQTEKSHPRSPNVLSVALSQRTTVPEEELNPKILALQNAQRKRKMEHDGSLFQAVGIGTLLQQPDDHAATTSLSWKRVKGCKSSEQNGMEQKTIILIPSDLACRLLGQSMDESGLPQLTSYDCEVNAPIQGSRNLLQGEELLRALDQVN
Sequence of Transcription factor Sp1 (Homo sapiens) (P08047 whole entry, looked up): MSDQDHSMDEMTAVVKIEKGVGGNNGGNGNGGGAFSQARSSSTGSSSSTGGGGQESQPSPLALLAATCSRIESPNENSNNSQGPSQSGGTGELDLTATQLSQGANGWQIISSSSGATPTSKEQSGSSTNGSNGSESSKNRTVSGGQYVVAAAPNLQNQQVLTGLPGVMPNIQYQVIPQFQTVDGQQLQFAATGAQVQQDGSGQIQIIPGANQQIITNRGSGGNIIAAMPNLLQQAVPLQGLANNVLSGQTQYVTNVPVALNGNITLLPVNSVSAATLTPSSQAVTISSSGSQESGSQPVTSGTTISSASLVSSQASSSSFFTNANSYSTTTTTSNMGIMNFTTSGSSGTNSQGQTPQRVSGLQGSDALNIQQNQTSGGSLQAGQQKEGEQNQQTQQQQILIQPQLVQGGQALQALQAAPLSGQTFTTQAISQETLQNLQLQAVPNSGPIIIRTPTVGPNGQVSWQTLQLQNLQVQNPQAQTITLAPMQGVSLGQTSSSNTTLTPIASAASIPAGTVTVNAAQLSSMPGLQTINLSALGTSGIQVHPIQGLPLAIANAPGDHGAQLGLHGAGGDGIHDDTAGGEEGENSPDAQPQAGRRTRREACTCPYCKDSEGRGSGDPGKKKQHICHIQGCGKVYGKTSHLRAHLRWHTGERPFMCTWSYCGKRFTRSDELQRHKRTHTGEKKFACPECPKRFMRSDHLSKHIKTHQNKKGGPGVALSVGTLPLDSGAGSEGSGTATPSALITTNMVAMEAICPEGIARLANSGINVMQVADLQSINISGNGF

Regarding `Nc1ccc(O)c(N)c1`, the result in assay [1], in [2], in assay [3], in assay [4], in assay [5] and in assay [6] was inactive. The compound was called inactive in assay [7], in [8], in [9], in assay [10], in assay [11] and in [12]. For the same compound, the compound was classed as inactive in assay [13], in assay [14], in assay [15] and in assay [16].

On to `CCOC(=O)COC(=O)c1ccccc1C(=O)OCC`, for which the call in assay [1], in assay [2], in assay [3], in assay [4], in assay [5] and in assay [6] was inactive. For the same compound, the compound was called inactive in assay [17], in [8], in assay [18], in assay [9], in assay [19] and in [11]. Besides, the result in [12], in assay [13], in assay [14], in [15] and in assay [16] was inactive. Also, the AC50 in assay [10] was 50.1 µM (active).

Take `Nc1ccc(N)c([N+](=O)[O-])c1`: the compound was called inactive in assay [1], in assay [2], in assay [3], in [4], in assay [5] and in assay [6]. In addition, the outcome in [17], in assay [8], in assay [18], in [9], in assay [10] and in [12] was inactive. Moreover, the call in assay [14], in assay [15] and in assay [16] was inactive. The half-maximal activity concentration (AC50) in assay [17] is 25.9 µM (active).

In the case of `FC(F)(F)c1ccc(Cl)c(Cl)c1`, the call in assay [1], in [2], in assay [3], in assay [4], in assay [5] and in assay [6] was inactive. Further, the call in assay [7], in assay [17], in assay [8], in assay [19], in assay [11] and in [12] was inactive. Further, the compound was classed as inactive in assay [13], in [14], in assay [15] and in assay [16]. Moreover, in assay [10], the AC50 is 27.9 µM (active).

`O=Cc1ccccc1O`: the compound was called inactive in [1], in assay [2], in [3], in assay [4], in [5] and in [6]. Further, the outcome in [8], in [18], in assay [9], in [19], in assay [12] and in assay [13] was inactive. In addition, the result in assay [14], in assay [15] and in [16] was inactive. For the same compound, the AC50 was 100 µM (active) in assay [10] and 76.3 µM (active) in assay [11].

As for `CC(C)COC(=O)c1ccccc1O`, the outcome in assay [1], in assay [2], in assay [3], in assay [4], in assay [5] and in [6] was inactive. Also, the compound was called inactive in [7], in [17], in assay [8], in [19], in assay [11] and in assay [12]. For the same compound, the call in [14], in [15] and in [16] was inactive. Further, the AC50 in assay [10] is 44.8 µM (active).

In the case of `O=S(=O)(O)CCCN1CCOCC1`, the call in [1], in [2], in assay [3], in [4], in assay [5] and in [6] was inactive. In addition, the outcome in assay [7], in assay [8], in assay [9], in assay [10], in [19] and in assay [12] was inactive. Further, the outcome in [13], in assay [14], in [15] and in assay [16] was inactive.

On to `S=c1[nH][nH]c(=S)s1`, for which the compound was classed as inactive in assay [1], in [2], in [3], in assay [4], in [5] and in assay [6]. For the same compound, the compound was called inactive in assay [7], in [17], in [8], in [10], in assay [11] and in assay [12]. For the same compound, the compound was called inactive in assay [13], in [14], in [15] and in [16].
